Reference: PubChem BioAssay (NCATS)
Results filed as inconclusive are left out. Activity calls are given as the source filed them. Unless noted, calls come from the whole dose curve; as a rule, active = well fitted curve in either direction with a large enough effect (not every such curve was filed as active); inconclusive = small, poorly fitted or top-dose-only effect, or another doubt; inactive = flat fitted curve, though single readings scatter.

Experiments:
[1] = biological target: Lysosomal acid glucosylceramidase (Homo sapiens) (UniProt P04062); assay: Glucocerebrosidase-p2 (AID 348; in the data active = potency below about 10 µM; note: potency is the fitted concentration of half-maximal effect); settings: purified GBA, blue fluorogenic substrate, 40 min
Lysosomal acid glucosylceramidase (Homo sapiens), sequence (P04062 whole entry, looked up): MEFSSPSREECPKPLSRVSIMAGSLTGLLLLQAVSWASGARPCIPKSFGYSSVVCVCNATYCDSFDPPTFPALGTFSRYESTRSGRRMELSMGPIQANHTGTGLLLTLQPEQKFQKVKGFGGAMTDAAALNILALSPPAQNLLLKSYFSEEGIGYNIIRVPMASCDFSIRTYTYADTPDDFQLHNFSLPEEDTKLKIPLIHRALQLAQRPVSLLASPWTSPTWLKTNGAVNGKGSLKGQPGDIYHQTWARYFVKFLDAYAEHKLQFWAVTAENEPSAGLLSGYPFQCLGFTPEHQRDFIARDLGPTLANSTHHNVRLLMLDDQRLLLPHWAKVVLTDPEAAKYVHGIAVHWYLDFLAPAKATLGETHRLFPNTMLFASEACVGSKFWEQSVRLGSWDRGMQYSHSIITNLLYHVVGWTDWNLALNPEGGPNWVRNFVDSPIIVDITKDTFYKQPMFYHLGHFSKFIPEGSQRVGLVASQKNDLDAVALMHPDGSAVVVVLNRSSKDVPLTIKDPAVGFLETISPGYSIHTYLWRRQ
Summary of the method: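 Normal human glucocerebrosidase (0.2 nM) with blue fluorogenic substrate (80 uM final) in citrate/phosphate pH 5.9 with 10mM sodium taurocholate, 0.01% tween-20; 40 min RT, NaOH/glycine stop; fluorescence Ex 365/Em 440; AC50 from a titration from 0.6 nM upwards.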

[2] = AP1 Signaling Pathway (AID 357); settings: ME-180 AP-1-bla reporter, EGF-induced, beta-lactamase ratio, 5 h; at 7.69 µM (top of the series) unless noted;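 note: ME-180 reporter cells stimulated with EGF at its EC50 level; % is set by controls: 0 for no effect and ±100 for the full control effect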
Summary of the method: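 A ratiometric CCF4 readout (405 nm excitation; 460 and 530 nm emission) quantified AP-1-driven beta-lactamase in ME-180 cells after 5 h with compound and EC50 EGF; AC50 values were derived for activators and inhibitors.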

[3] = biological target: Cytochrome P450 1A2 (Homo sapiens) (UniProt P05177); assay: p450-cyp1a2 (AID 410; calls by dose curve; note: potency is the fitted concentration of half-maximal effect;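 for activity change, negative = inhibition: -100% = full effect of reference inhibitor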); settings: recombinant CYP1A2, luciferin-ME demethylation, luminescence; series mostly up to 11.4 µM
Cytochrome P450 1A2 (Homo sapiens), sequence (P05177 whole entry, looked up): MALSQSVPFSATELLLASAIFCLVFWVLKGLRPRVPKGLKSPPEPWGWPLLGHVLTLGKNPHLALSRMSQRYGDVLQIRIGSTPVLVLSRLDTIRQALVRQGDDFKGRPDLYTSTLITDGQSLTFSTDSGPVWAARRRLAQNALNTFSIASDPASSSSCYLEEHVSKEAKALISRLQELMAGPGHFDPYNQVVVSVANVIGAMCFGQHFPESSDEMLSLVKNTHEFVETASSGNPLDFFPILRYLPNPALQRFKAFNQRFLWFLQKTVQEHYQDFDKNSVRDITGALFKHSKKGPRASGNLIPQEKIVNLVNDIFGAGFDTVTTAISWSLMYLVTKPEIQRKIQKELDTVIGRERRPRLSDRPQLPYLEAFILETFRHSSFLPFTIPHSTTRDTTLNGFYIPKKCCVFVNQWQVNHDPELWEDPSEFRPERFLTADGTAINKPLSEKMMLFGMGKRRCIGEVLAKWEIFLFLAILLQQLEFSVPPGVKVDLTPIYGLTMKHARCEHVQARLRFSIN
Summary of the method: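 O-Demethylation of luciferin 6' methyl ether by human CYP1A2 is monitored as luciferase luminescence. Substrate sits at Km (100uM); enzyme is 20nM. Values are scaled to 57 uM furafylline as maximal inhibition.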

[4] = NFAT Signaling Pathway (AID 444); settings: Jurkat NFAT-bla M1, carbachol, beta-lactamase ratio, 5 h; at 7.69 µM (top of the series) unless noted;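 note: carbachol stimulus at about its EC50 of 1 µM final; % is set by controls: 0 for no effect and ±100 for the full control effect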
Summary of the method: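 Jurkat cells carrying an NFAT-driven β-lactamase reporter and co-transfected muscarinic M1 receptor were treated with compound plus carbachol (1 uM final, an EC50 level) for 5 h at 37 °C. CCF4 loading followed for 1 h at RT; 460/530 nm ratio gave %activity.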

[5] = Stat Signaling Pathway (AID 446); settings: ME-180 SIE beta-lactamase reporter, IL-6 stimulated, 5 h; at 7.69 µM (top of the series) unless noted;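 note: ME-180 cervical cancer cells given 40 pM IL-6 alongside compound; SIE-controlled beta-lactamase reporter measured as 460/530 nm FRET emission ratio; % is set by controls: 0 for no effect and ±100 for the full control effect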
Summary of the method: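 Compound effects on IL-6-induced STAT reporter activity were measured in ME-180 cells. After overnight culture, cells were co-treated with 40 pM IL-6 for 5 hrs before beta-lactamase substrate loading at room temperature.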

[6] = biological target: Mitogen-activated protein kinase 10 (Mus musculus) (UniProt Q61831); assay: JNK3 AlphaScreen Assay (AID 530); settings: JNK3 lysate, c-Jun phosphorylation; series mostly up to 11.4 µM;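 note: kinase came from lysate of stimulated human HepG2 cells; signal reports phosphorylation of biotinylated GST-cJun 1-79 at Ser73 with 10 µM ATP; % is set by controls: 0 for no effect and ±100 for the full control effect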
Summary of the method: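 Phosphorylation of biotinylated GST-cJun(1-79) at Ser73 is measured by AlphaScreen proximity luminescence. Enzyme is JNK3 in HepG2 lysates activated with interleukin-1beta and tumor necrosis factor alpha; ATP is 10 uM final.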

[7] = biological target: 3',5'-cyclic-AMP phosphodiesterase 4B (Homo sapiens) (UniProt Q07343); assay: qHTS Assay for Inhibitors of PDE-IV (AID 607; active = well fitted activation curve with a large enough effect in the main read-out, with a control signal flat, not every such curve was filed as active; note: % of control where 0% means no effect); settings: HEK293 ACTOne CNG channel cells, membrane potential fluorescence; series mostly up to 22.9 µM
3',5'-cyclic-AMP phosphodiesterase 4B (Homo sapiens), sequence (Q07343 whole entry, looked up): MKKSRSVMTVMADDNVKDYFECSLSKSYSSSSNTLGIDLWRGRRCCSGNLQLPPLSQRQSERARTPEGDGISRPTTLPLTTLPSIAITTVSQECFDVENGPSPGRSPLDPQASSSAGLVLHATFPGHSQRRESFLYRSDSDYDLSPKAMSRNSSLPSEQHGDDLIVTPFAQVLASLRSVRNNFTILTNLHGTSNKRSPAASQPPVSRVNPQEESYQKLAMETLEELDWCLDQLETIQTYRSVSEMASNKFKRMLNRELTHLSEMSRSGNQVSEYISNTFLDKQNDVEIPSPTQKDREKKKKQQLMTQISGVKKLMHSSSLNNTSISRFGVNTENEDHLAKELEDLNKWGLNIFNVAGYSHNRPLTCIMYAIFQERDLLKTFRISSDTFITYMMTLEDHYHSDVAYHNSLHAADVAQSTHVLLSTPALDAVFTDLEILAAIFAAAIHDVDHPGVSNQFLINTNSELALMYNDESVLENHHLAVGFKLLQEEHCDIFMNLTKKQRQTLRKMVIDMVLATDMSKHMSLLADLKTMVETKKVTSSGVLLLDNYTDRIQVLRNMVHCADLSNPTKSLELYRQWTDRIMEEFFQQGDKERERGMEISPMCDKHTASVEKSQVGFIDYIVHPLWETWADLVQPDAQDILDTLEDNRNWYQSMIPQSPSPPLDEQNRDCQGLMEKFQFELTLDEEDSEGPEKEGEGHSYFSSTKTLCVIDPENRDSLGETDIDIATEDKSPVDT
Summary of the method: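 ACTOne HEK293 cells carry a modified cAMP-gated CNG channel and express endogenous PDE4; plated 1000 cells/well, compounds up to 22.9 uM final. Membrane-potential dye fluorescence (ex 535/em 590) was read; parental cells received 10 uM forskolin + 100 uM RO 20-1724.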

[8] = biological target: Glucocorticoid receptor (Homo sapiens) (UniProt P04150); assay: GR-GFP Redistribution (AID 450;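 active = compounds whose dose series gives a full or clear partial fitted curve of increased nuclear translocation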; note: potency is the fitted concentration of half-maximal effect); settings: U2OS GR-GFP nuclear translocation, laser cytometry, 2 h
Glucocorticoid receptor (Homo sapiens), sequence (P04150 whole entry, looked up, the tested form may be a part): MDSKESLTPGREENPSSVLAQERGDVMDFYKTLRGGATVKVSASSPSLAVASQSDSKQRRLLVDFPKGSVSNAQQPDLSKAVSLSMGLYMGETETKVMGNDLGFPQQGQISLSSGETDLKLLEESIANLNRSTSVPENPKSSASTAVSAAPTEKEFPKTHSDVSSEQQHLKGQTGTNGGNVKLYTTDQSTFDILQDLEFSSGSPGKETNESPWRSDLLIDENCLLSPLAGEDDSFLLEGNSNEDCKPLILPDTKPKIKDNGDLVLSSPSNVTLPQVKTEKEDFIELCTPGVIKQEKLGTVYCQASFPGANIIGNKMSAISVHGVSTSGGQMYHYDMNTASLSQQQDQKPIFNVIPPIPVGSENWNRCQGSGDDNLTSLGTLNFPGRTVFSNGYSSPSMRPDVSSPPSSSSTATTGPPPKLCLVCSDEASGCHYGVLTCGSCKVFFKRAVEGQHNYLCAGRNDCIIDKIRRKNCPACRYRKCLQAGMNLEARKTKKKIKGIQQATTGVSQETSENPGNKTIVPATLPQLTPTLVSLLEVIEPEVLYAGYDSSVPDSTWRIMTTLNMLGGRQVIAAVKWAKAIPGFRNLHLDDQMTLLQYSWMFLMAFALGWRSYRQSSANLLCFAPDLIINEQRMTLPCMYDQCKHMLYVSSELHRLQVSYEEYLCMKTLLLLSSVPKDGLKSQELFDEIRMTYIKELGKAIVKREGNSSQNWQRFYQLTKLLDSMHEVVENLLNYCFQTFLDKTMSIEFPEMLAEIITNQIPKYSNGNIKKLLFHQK

[9] = biological target: Cytochrome P450 2C19 (Homo sapiens) (UniProt P33261); assay: qHTS Assay for Inhibitors and Substrates of Cytochrome P450 2C19 (AID 899; active = well fitted curve in the direction sought with a large enough effect; an effect the other way counts as inactive or inconclusive; note: % is set by controls: 0 for no effect and ±100 for the full control effect; nearly all actives have a fitted effect of over 60% in size); settings: recombinant CYP2C19, luciferin-H EGE luminescence; series mostly up to 11.4 µM
Cytochrome P450 2C19 (Homo sapiens), sequence (P33261 whole entry, looked up): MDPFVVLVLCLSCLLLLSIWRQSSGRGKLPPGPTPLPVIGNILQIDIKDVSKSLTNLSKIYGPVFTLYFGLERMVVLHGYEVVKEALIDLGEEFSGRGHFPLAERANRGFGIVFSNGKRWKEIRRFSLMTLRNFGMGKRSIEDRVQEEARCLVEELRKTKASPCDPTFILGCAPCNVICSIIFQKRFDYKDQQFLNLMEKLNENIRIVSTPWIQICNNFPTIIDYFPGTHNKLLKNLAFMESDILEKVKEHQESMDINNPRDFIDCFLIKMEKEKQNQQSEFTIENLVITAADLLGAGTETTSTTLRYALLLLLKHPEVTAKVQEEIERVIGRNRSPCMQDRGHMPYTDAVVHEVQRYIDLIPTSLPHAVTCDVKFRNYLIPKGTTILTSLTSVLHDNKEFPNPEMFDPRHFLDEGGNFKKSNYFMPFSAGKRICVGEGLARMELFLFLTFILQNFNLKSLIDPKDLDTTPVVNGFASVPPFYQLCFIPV
Summary of the method: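 NADPH-dependent conversion of Luciferin-H EGE (10uM, at KM) by 5nM enzyme in 50mM KPO4, 60 min at 37C following 10 min compound preincubation. Stopped with luciferin detection buffer; luminescence read after 20 min.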

[10] = qHTS Assay for Identification of Small Molecule Agonists for Hypoxia Response Element Signaling Pathway (AID 914; active = well fitted activation curve with a large enough effect in the signal ratio, with a control signal flat, not every such curve was filed as active; the % refers to the signal ratio; note: % of control where 0% means no effect); settings: ME-180 (cervical carcinoma) HRE-bla reporter, beta-lactamase ratio, CoCl2, 17 h; activation: active compounds read high
Summary of the method: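 HRE-bla ME-180 cells, overnight plating in Opti-MEM with 0.5% dialyzed FBS; cpd titration + EC50 CoCl2, 17 h, 37 degrees Celsius; CCF4 2.5 h RT; 460/530 nm ratio; AC50.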

[11] = biological target: ATP-dependent 6-phosphofructokinase (Trypanosoma brucei brucei) (UniProt O15648); assay: qHTS Assay to Find Inhibitors of T. brucei phosphofructokinase: hit validation (AID 492961; active = well fitted curve in the direction sought with a large enough effect; an effect the other way counts as inactive or inconclusive); settings: T. brucei PFK, ADP-Glo luminescence; series mostly up to 51.4 µM
ATP-dependent 6-phosphofructokinase (Trypanosoma brucei brucei), sequence (O15648 whole entry, looked up): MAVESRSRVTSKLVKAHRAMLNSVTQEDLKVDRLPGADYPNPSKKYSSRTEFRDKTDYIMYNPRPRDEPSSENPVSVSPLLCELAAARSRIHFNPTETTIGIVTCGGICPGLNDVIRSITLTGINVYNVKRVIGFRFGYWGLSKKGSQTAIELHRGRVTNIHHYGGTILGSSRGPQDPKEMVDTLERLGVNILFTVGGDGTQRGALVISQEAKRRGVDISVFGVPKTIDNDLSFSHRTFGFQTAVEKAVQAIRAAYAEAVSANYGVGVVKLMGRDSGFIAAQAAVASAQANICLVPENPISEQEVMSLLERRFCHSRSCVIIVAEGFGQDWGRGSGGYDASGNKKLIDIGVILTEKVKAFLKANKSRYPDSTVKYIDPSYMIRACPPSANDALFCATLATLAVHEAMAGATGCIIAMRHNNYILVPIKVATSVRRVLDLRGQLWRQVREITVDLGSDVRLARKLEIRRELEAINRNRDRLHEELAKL
Summary of the method: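 Percent activity derived from corrected luminescence, normalized between 0x and 1x enzyme controls, then fitted to concentration-response curves. Conditions: 1.25 nM PFK, 0.1 mM ATP, 0.5 mM F6P, 45 min RT.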

[12] = qHTS profiling for inhibitors of Plasmodium falciparum proliferation (AID 504749; active = well fitted curve in the direction sought with a large enough effect; an effect the other way counts as inactive or inconclusive;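 note: 0% = DMSO vehicle and full inhibition = artemisinin control; nearly all actives have a fitted effect of over 60% in size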); settings: P. falciparum in erythrocytes, SYBR Green DNA, 72 h, at 28.7 µM (top of the series)
Summary of the method: (§1)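 Quantitative HTS: compounds pinned into medium, infected erythrocytes added (0.3% parasitemia, 2.5% hematocrit), 72 h culture at 37 C under 5% CO2. Saponin/Triton lysis with SYBR Green I, overnight RT, then fluorescence read.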

[13] = system: CP192; assay: as above; settings: P. falciparum in erythrocytes, SYBR Green DNA, 72 h; series mostly up to 28.7 µM
Summary of the method: as §1

[14] = system: CP203; assay: as above; settings: P. falciparum in erythrocytes, SYBR Green DNA, 72 h; series mostly up to 28.7 µM
Summary of the method: as §1

[15] = system: W2; assay: as above; settings: P. falciparum in erythrocytes, SYBR Green DNA, 72 h; series mostly up to 28.7 µM
Summary of the method: as §1

[16] = biological target: Glucocorticoid receptor (Homo sapiens) (UniProt P04150); assay: GR-EFC Redistribution (AID 451; calls by dose curve; note: potency is the fitted concentration of half-maximal effect); settings: CHO-K1 GR-EFC translocation, beta-gal luminescence, 2 h
Summary of the method: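 CHO-K1 cells stably expressing nuclear-localized β-gal enzyme acceptor and GR fused C-terminally to the enzyme donor fragment; ligand-driven nuclear translocation restores β-gal by complementation. Compounds titrated up to 46 uM final, 2 h at 37 °C; luminescence read.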

COc1cc(-c2[o+]c3cc(O)cc(O)c3cc2O)cc(O)c1O
inactive: Potency [1] > 11.4 µM | activity change, negative = inhibition [2] 19.4% | activity change, negative = inhibition [3] -19.9% [at 2.29 µM] | activity change, negative = inhibition [4] 20.3% | activity, negative = inhibition [5] 0.423% | Potency [6] | Potency [7]

CSc1nnnc2ccccc12
inactive: Potency [1] > 11.4 µM | activity change, negative = inhibition [2] -4.35% | activity change, negative = inhibition [4] 3.54% | activity, negative = inhibition [5] 0.181% | Potency [8] > 46 µM | Potency [6] | Potency [7] | Potency [9]
active: Potency [3] 3.16 µM

C[C@]12CC[C@H]3c4ccc(O)cc4CC[C@@H]3[C@H]1CC[C@@H]2OP(=O)(O)O
inactive: Potency [1] > 11.4 µM | activity change, negative = inhibition [2] -3.92% | activity change, negative = inhibition [3] -11.2% [at 2.29 µM] | activity change, negative = inhibition [4] 9.37% | activity, negative = inhibition [5] 2.17% | Potency [6] | Potency [7] | activation [10] 11.8% | outcome [11] | activity, negative = inhibition ([12]; parasite line A) 12.7% | activity, negative = inhibition ([12]; parasite line B) 13.6% | Potency [13] | Potency [14] | Potency [15]

O=C(O)[C@@H](O)Cc1ccccn1
inactive: Potency [1] > 11.4 µM | activity change, negative = inhibition [2] 4.97% | Potency [3] | activity change, negative = inhibition [4] 2.96% | activity, negative = inhibition [5] 4.36% | Potency [8] > 46 µM | Potency [6] | Potency [7] | activation [10] 0.65%

CCCCn1cnc2c(SC)ncnc21
inactive: Potency [1] > 11.4 µM | activity change, negative = inhibition [2] -0.746% | activity change, negative = inhibition [4] 5.83% | activity, negative = inhibition [5] 8.32% | Potency [16] > 9.22 µM | Potency [6] | Potency [7]
active: Potency [3] 3.16 µM

N#[N+]c1ccc(Nc2ccccc2)cc1
inactive: Potency [1] > 11.4 µM | activity change, negative = inhibition [2] -0.339% | Potency [3] | activity change, negative = inhibition [4] -28.8% | activity, negative = inhibition [5] -16.1% | Potency [6] | Potency [7]

CCC(=O)OCN1C(=O)C=CC1=O
active: Potency [3] 3.16 µM
inactive: Potency [1] > 11.4 µM | activity change, negative = inhibition [2] -2.18% | activity change, negative = inhibition [4] -27.8% | Potency [8] > 46 µM | Potency [16] > 9.22 µM | Potency [6] | Potency [7]

C[C@@]12CCC(=O)C=C1CC[C@H]1[C@@H]2[C@@H](O)C[C@]2(C)[C@@H]1CC[C@@]2(O)C(=O)CO
inactive: Potency [1] > 11.4 µM | activity change, negative = inhibition [2] -10.2% | Potency [3] | activity change, negative = inhibition [4] 14% | activity, negative = inhibition [5] 4.86% | Potency [6] | Potency [7] | Potency [9]
